Biological target: Neuropilin-1 (Homo sapiens) (UniProt O14786)
Experiment: NRP-1 b1b2 CendR peptide binding inhibitors, dose response, biochemical, FP and AlphaScreen panel (AID 651650)
Details: NRP-1 b1b2 / RPARPAR peptide binding, FP or AlphaScreen; run 1, at 100 µM (top of the series)

Sequence of Neuropilin-1 (Homo sapiens) (O14786 whole entry, looked up): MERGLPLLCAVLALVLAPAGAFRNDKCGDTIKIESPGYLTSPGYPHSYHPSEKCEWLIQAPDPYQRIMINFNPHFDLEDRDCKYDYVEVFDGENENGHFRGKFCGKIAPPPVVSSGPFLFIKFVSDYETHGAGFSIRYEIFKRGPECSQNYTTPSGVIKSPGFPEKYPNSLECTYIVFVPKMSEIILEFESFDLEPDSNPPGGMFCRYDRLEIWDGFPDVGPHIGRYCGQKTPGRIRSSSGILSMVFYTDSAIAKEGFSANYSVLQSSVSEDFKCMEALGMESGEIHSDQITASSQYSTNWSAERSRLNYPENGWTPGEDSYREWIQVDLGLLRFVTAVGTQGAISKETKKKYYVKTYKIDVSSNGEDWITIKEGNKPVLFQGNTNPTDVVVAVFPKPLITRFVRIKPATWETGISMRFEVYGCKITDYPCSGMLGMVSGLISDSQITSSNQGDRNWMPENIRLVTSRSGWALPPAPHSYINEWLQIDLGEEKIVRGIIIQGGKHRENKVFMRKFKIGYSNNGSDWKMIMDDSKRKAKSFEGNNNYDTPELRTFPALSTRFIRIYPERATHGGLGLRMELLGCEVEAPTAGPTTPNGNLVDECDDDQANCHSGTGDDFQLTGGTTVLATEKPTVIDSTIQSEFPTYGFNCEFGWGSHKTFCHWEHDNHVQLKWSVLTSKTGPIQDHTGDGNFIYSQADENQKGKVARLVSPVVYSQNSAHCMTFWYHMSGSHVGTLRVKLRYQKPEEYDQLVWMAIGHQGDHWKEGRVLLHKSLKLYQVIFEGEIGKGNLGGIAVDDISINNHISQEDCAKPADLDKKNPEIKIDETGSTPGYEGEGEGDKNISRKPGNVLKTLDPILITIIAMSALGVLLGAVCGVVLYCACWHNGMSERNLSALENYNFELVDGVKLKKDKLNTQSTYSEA

| Structure (SMILES) | inhibition [%] |
| --- | --- |
| O=C(/C=C/c1ccco1)N/C(=C\c1ccccc1)C(=O)NCCc1nc2ccccc2[nH]1 | 11.8 |
| CCC1CCCCN1C(=S)Nc1ccc(OC(F)F)cc1 (centres undefined) | 69.3 |
| COC(=O)C1=C(C)NC(C)=C(C(=O)OC)C1C(=O)OC(C)C(=O)c1ccccc1 (centres undefined) | 12.9 |
| Cc1cc(NC(=O)CCC(=O)NNC(=O)c2ccc(C(C)(C)C)cc2)no1 | 102 |
| O=C(COc1ccc(Br)cc1CO)Nc1ccc(F)cc1 | -9.04 |
| O=C(NNC(=O)C1CCN(c2ncccn2)CC1)c1ccc(F)cc1 | 26.5 |
| Cc1cnccc1CNC(=O)CC1C(=O)NCCN1CC(C)(C)C (centres undefined) | 57.6 |
| Cc1ccccc1/C=C/c1nc2ccccc2c(=O)n1CCc1ccccc1 | 34.1 |
| O=c1c2ccccc2nc2n1C(CSc1ccc(F)cc1)CS2 (centres undefined) | 101 |
| CN(Cc1ccccc1)C(=O)c1nc[nH]c1C(=O)N1CCN(C(=O)OC(C)(C)C)CC1 | 53.3 |
| CN(c1ccccc1)S(=O)(=O)c1cccc(NC(=O)CSc2nncn2C)c1 | 21.8 |
| Cc1ccc(NC=C(S(=O)(=O)c2ccccc2)S(=O)(=O)c2ccccc2)cc1 | -22.8 |
| O=[N+]([O-])c1ccc(Cc2ccncc2)cc1 | 15.9 |
| CCc1onc(C)c1C(=O)Nc1cc(C)ccc1OC | 95.6 |
| OCC[C@H]1C[C@H](O)[C@@H](O)[C@]2(CCCCO2)O1 | -5.29 |
| Cc1ccc(NC(=O)c2ccc3c(c2)S(=O)(=O)c2ccccc2C3=O)cc1S(=O)(=O)N1CCOCC1 | 26.3 |
| CC(C(=O)N1CCN(c2ccc(Cl)cc2)CC1)c1ncc(C(F)(F)F)cc1Cl (centres undefined) | -2.5 |
| C=CCOc1c(CNc2ncn[nH]2)cccc1OCC | 33.2 |
| CC(C)(C)OC(=O)N1CCC(NC(=O)c2nc[nH]c2C(=O)N2CCc3ccccc3C2)CC1 | 25.2 |
| Cc1cc2cc(CNC(=O)c3ccc(S(=O)(=O)N4CCOCC4)cc3)ccc2n1C | 18.3 |

| Structure (SMILES) | inhibition [%] |
| --- | --- |
| O=C(NCc1ccccc1)c1ccc(N2CCC3(CC2)CC(c2ccc(Cl)cc2)=NO3)c([N+](=O)[O-])c1 | 69.3 |
| Cc1ccc(NC(=O)COc2ncnc3c(Cl)cc(Cl)cc23)cc1[N+](=O)[O-] | -2.85 |
| N/C(CSc1ccc(Cl)cc1)=N\S(=O)(=O)c1ccc(Cl)cc1 | 37.6 |
| Cc1ccc(NC(=S)N2CCN(Cc3ccccc3)CC2)cc1 | -7.69 |
| CC1CCC(NC(=O)C2CCC(CNS(=O)(=O)c3cccc4cccnc34)CC2)CC1 (centres undefined) | 19 |
| O=C1N[C@H](Cc2c[nH]c3ccccc23)COC(=O)[C@H](Cc2ccc(F)cc2)C/C=C\C[C@H]1CC(=O)N(CCO)Cc1ccccc1 | 41.5 |
| CC(=O)/C(=N\Nc1ccc(Cl)cc1Cl)Sc1cccc2cccnc12 | 24.8 |
| CC(O)(c1cccnc1)c1nc(/C=C/c2ccccc2)cs1 (centres undefined) | 42.6 |
| O=C(O)CSc1nnc(-c2ccc(Cl)cc2Cl)n1-c1ccc(Cl)cc1 | 74.1 |
| O=Cc1ccc(-c2ccccc2C(=O)O)o1 | 51.8 |
| Cc1ccccc1Oc1ccc2c(c1)[C@@H]1C[C@H](N(C)C(=O)Nc3cc(Cl)cc(Cl)c3)[C@H]([C@H](C)O)C(=O)N1CC2 | 97.5 |
| CCc1ccc(OC(=O)CN2C(=O)c3ccccc3C2=O)cc1 | 76.9 |
| C[C@@H](NC(=O)c1[nH]cnc1C(=O)Nc1cccc(Cl)c1)c1ccccc1 | 54.3 |
| Cc1nnc(NC(=O)c2ccccc2C(=O)O)s1 | 99.7 |
| Cc1ccc(NC(=S)Nc2cccc3ccccc23)cc1 | 13.4 |
| O=C(NNc1ncnc2c1cnn2-c1ccc(F)cc1)c1ccco1 | 25.9 |
| OCC1OC(n2cnc3c(/C=C(\O)c4ccccc4)ncnc32)C(O)C1O (centres undefined) | 3.57 |
| CC(=O)C(=Cc1ccc(Cl)cc1)C(=O)c1ccccc1 | 27.1 |
| COc1ccc(-c2noc(CN(C(=O)c3ccc4c(c3)OCO4)C(C)C)n2)cc1 | 27.6 |

— PubChem BioAssay AID651650 (Sanford-Burnham Center for Chemical Genomics, 2012)
